Most compounds without a hit are left out; they make up all but 4.1% or so of the library.
CFTR F508del cor: CFTR F508del correction in bronchial cells. hit rate 0.36% among 350,000. AID 720511. CFBE cells, YFP halide quenching; stimulated with forskolin plus potentiator P3; % fluorescence drop versus neutral controls. activity (quench increase), % at 7.58 µM;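 active = mean added fluorescence quench of at least 8% versus neutral control, with both replicates also reaching 8%; inconclusive = only one of the mean or replicate conditions met; inactive = mean below 8% and not both replicates reaching 8%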;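 also: cells transiently co-express mutant CFTR-F508del with the halide-sensitive YFP; corrector assay measuring rescue of mutant channel to the surface after 24 h compound exposure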
ALR H2O2 inh: blocks human ALR sulfhydryl oxidase activity; inhibition, % (concentration not given with the values); hit rate 3.8% among 290,000; AID 485317; purified ALR, DTT oxidation, H2O2 HRP-luminol luminescence;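 active = mean replicate inhibition above about 79%, with every replicate also reaching it, limit read from the data; inconclusive = only one of the two criteria met; inactive = mean below limit and not every replicate reaching it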
Target sequence (P55789 whole entry, looked up): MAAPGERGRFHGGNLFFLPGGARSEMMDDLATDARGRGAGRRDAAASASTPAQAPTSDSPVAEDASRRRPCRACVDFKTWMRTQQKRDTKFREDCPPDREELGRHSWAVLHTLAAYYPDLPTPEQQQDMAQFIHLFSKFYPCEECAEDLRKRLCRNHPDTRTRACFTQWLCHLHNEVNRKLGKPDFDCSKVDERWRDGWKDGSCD
PglD inh: blocks C. jejuni PglD acetyltransferase activity; purified PglD enzyme, DTNB colorimetric CoA detection; hit rate 0.098% among 360,000; inhibition, % at 12.5 µM; AID 602405; in the data active = inhibition above about 16%, passing the limit was not always enough; inconclusive = no clear call, values can overlap the other calls
Env fusion inh: blocks HIV Env-driven cell-cell fusion; HeLa-JRFL Env/CEM21 cell fusion, luciferase; inhibition, % at 12.3 µM; hit rate 1.1% among 360,000; AID 651610;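 active = mean replicate inhibition score of at least 50 and every replicate individually at or above 50; inconclusive = only one of the two criteria met; inactive = mean below 50 and not all replicates reaching 50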;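 also: 0% = plate neutral controls and 100% = maraviroc near 300 nM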
Casp6 inh: inhibitors of human caspase-6; P55212; purified caspase-6, Z-VEID-R110 cleavage fluorescence; inhibition, % at 12.5 µM; hit rate 0.53% among 350,000; AID 686996;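 active = mean inhibition across replicates at least about 35%, with every replicate also reaching that limit, limit read from the data; inconclusive = only one of the two criteria met; inactive = neither criterion met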;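 also: 0% = median of neutral control wells and 100% = no fluorescence left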
Target sequence (P55212 24-179 limits assumed): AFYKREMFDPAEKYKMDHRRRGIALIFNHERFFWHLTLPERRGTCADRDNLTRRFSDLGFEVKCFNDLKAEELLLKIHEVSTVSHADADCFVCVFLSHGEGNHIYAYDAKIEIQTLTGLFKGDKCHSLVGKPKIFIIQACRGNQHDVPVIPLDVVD
Target sequence (P55212 194-293 limits assumed): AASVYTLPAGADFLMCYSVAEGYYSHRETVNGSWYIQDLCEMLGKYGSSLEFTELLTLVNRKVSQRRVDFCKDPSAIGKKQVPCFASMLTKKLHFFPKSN
NSD2 HMT inh: inhibitors of human histone methyltransferase NSD2 | O96028 | NSD2 peptide methylation, AlphaScreen, 120 min | inhibition, % at 12.5 µM | hit rate 0.54% among 310,000 | AID 743445; in the data active = inhibition above about 50%
Starred values were filed as active, the others as inactive; [ ] = another dose, or the depositor's remark.

For CCOC(=O)c1sc(NC(=O)CCN2CCN(CC)CC2)c(C(=O)OCC)c1C the results were ALR H2O2 inh 96*, Env fusion inh -7, Casp6 inh -10 and NSD2 HMT inh 5.
For c1ccc(CN2CCN(c3ncnc4c3[nH]c3ccccc34)CC2)cc1 the results were ALR H2O2 inh 95* and PglD inh -3.
CCN1/C(=C/c2ccc3cc(C)ccc3[n+]2CC)Sc2ccccc21 was read as CFTR F508del cor -38, ALR H2O2 inh 22, Env fusion inh -29, Casp6 inh 1 and NSD2 HMT inh 45.
`COc1ccc(S(=O)(=O)Nc2ccc3c(c2)C(=O)N([C@H](C)CO)C[C@@H](C)[C@H](CN(C)S(=O)(=O)c2c(C)noc2C)OCCCC[C@@H](C)O3)cc1` gave CFTR F508del cor 2, PglD inh -6, Env fusion inh -15[16.7 µM] and Casp6 inh -1.
O=C(Cn1c(=O)oc2cc(S(=O)(=O)N3CCc4ccccc43)ccc21)N1CCCCC1 was read as CFTR F508del cor 0, ALR H2O2 inh 88*, PglD inh -3, Env fusion inh -14 and Casp6 inh -2.
For Cc1nc2ccccn2c1-c1ccnc(=S)[nH]1 the results were CFTR F508del cor -1, ALR H2O2 inh 100*, Env fusion inh 2, Casp6 inh -1 and NSD2 HMT inh -1.
COc1ccc(/C=N/NC(=O)CCc2n[nH]c(=O)[nH]c2=O)cc1OC was read as PglD inh -1, Env fusion inh -23 and NSD2 HMT inh 4.
For O=C(O)c1cccnc1SC1CC(=O)N(CCc2ccccc2)C1=O (configuration not stated) the results were CFTR F508del cor -3, ALR H2O2 inh -4, PglD inh 4, Casp6 inh -1 and NSD2 HMT inh -3.
C[C@H](CO)N1C[C@H](C)[C@@H](CN(C)Cc2ccc(C(=O)O)cc2)OCCCC[C@H](C)Oc2ccc(NS(=O)(=O)c3cccs3)cc2C1=O was read as CFTR F508del cor -3, PglD inh 1, Env fusion inh -20[16.7 µM] and Casp6 inh -1.
`COc1ccc2c3c([nH]c2c1)[C@@H](CO)N(C(=O)NC1CCCC1)CC31CCN(C(=O)Nc2cccc(F)c2)CC1` gave CFTR F508del cor 1 and Casp6 inh 2.
For COc1ccc(-c2nc(CN3CCCC(C(=O)NC4CCCC4)C3)c(C)o2)cc1 (configuration not stated) the results were ALR H2O2 inh -15, PglD inh 1, Env fusion inh 10 and NSD2 HMT inh 3.
`COC(=O)c1ccsc1NC(=O)c1ccccc1` gave CFTR F508del cor 8.6*, ALR H2O2 inh -3, PglD inh 2, Env fusion inh -9 and Casp6 inh -2.
`CCN=C1SCC(=O)N1c1ccc(OC)cc1` gave ALR H2O2 inh -20, PglD inh -1, Env fusion inh -83 and NSD2 HMT inh 0.
For O=c1oc2cc(O)c(Cl)cc2c2ccccc12 the results were ALR H2O2 inh 49, PglD inh 8, Env fusion inh -25 and NSD2 HMT inh -1.
CCN(CC)CCn1c(SCC(=O)Nc2ccc(F)cc2)nc2c(sc3ccccc32)c1=O was read as ALR H2O2 inh 99* and NSD2 HMT inh 2.
Cc1ccc(CSCCNC(=O)c2ccc(Cl)c(S(=O)(=O)N3CCOCC3)c2)cc1 was read as ALR H2O2 inh -2, PglD inh -2, Env fusion inh 85* and NSD2 HMT inh -4.
FC(F)(F)c1cccc(N2CCN(C(=S)NCC3CCCO3)CC2)c1 (configuration not stated) was read as CFTR F508del cor 0, ALR H2O2 inh 3, Env fusion inh 21, Casp6 inh -1 and NSD2 HMT inh 1.
Screening CO[C@@H]1CN(C)C(=O)c2cc(NC(=O)C3CC3)ccc2OC[C@H](C)N(CC2CCCC2)C[C@@H]1C returned CFTR F508del cor -1, PglD inh 3 and Casp6 inh -1.
CC1(C)CC(=O)C(C(C2=C(O)CC(C)(C)CC2=O)c2ccc(Br)s2)C(=O)C1 (configuration not stated) was read as ALR H2O2 inh 98*, PglD inh 0, Env fusion inh -39, Casp6 inh 1 and NSD2 HMT inh 4.
Screening CO[C@@H]1CN(C)C(=O)c2ccc(NC(=O)C3CC3)cc2OC[C@H](C)NC[C@@H]1C returned CFTR F508del cor 2, PglD inh 5 and Casp6 inh 1.
`O=C(c1ccc2c(c1)N(Cc1ccc(F)cc1)CCS2)N1CCOCC1` gave CFTR F508del cor 1, ALR H2O2 inh 99*, PglD inh -1, Env fusion inh 5, Casp6 inh 5 and NSD2 HMT inh 3.
For N#C/C(=C\c1cc(O)c(O)c(O)c1)C(N)=O the results were CFTR F508del cor 2, ALR H2O2 inh 99*, PglD inh -5, Env fusion inh -4 and Casp6 inh 27.
C[C@@H]1CN([C@@H](C)CO)C(=O)c2cc(NC(=O)CCCN(C)C)ccc2O[C@@H]1CN(C)Cc1ccc(C(=O)O)cc1 was read as CFTR F508del cor -1, PglD inh -10, Env fusion inh -13[16.7 µM] and Casp6 inh 2.
`COc1ccc(S(=O)(=O)Nc2ccc3c(c2)C(=O)N([C@H](C)CO)C[C@@H](C)[C@H](CN(C)S(=O)(=O)c2cccs2)OCCCC[C@@H](C)O3)cc1` gave CFTR F508del cor 3, PglD inh -1, Env fusion inh 2[16.7 µM] and Casp6 inh -1.
CN(CC(=O)Nc1ccc(OC(F)(F)F)cc1)C(=O)Cc1cccs1 was read as CFTR F508del cor 3, ALR H2O2 inh -4, PglD inh -3, Env fusion inh 62*, Casp6 inh -4 and NSD2 HMT inh 1.
Screening CCn1c(SCC(N)=O)nc2sc3c(c2c1=O)CCN(C)C3 returned CFTR F508del cor -1, ALR H2O2 inh 40, PglD inh -3, Env fusion inh 10, Casp6 inh -2 and NSD2 HMT inh 0.
O=C(C1CCCCC1)N1[C@@H](CO)[C@@H](c2ccccc2)C12CN(Cc1ccc(F)cc1)C2 was read as CFTR F508del cor 0 and Env fusion inh 8[16.7 µM].
`COc1ccc(CC(=O)N/N=C(\C)CC(=O)Nc2ccc(N(C)C)cc2)cc1` gave CFTR F508del cor -6, ALR H2O2 inh 94*, PglD inh 5, Env fusion inh 5 and Casp6 inh -3.
For O=C(Nc1ccc(S(=O)(=O)N2CCN(Cc3ccccc3)CC2)cc1)c1cnccn1 the results were ALR H2O2 inh -36, PglD inh -1 and Env fusion inh 95*.
Screening O=C(O)CC1S/C(=N/N=C/c2ccc(-c3ccc(Cl)c([N+](=O)[O-])c3)o2)NC1=O (configuration not stated) returned CFTR F508del cor 3, ALR H2O2 inh inconclusive, Env fusion inh -7, Casp6 inh 35* and NSD2 HMT inh 3.

Screens (PubChem BioAssay)
